Vaccinia mCherry = vaccinia inhibition (mCherry reporter) | Vaccinia virus mCherry reporter infection, fluorescence | Potency, µM (highest dose often 36.5 µM), most hits filed as inhibitors | actives 0.63% (n = 310,000) | AID 720579; calls by dose curve; tested in A549 cells; further: nearly all actives have a fitted effect of over 35% in size
Pf growth 96h = inhibits malaria parasite growth, 96 h; P. falciparum luciferase reporter growth, 96 h; Potency, µM (doses to about 28.7 µM), most hits filed as inhibitors; actives 6.9% (n = 320,000)
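Two parasite generations (96 h, 37 C, 5% CO2) of compound exposure in infected erythrocytes (0.05% parasitemia, 2% hematocrit). Luciferase-reporter P. falciparum; decreased luminescence indicates inhibited growth, aimed at apicoplast-acting delayed death.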
Pf growth 48h = inhibits P. falciparum growth in the first generation, 48 h; P. falciparum luciferase growth in erythrocytes, 48 h; Potency, µM (highest dose often 28.7 µM), usual class: inhibitors; actives 5.9% (n = 310,000); AID 504832
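Growth was read as firefly luciferase luminescence after a 48 h, 37 C, 5% CO2 exposure of compounds to reporter-bearing P. falciparum cultures (0.1% parasitemia, 2% hematocrit final) in Albumax-supplemented RPMI 1640.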
AMA1-RON2 inh = inhibitors of Plasmodium falciparum AMA1-RON2 interaction. AlphaScreen AMA1-biotinylated RON2 peptide binding. Potency, µM (doses to about 58.2 µM), usual class: inhibitors. actives 0.2% (n = 360,000); further: nearly all actives have a fitted effect of over 45% in size
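AMA1 (3D7) with his tag at 25 nM final met compounds first, then biotinylated RON2 peptide at 25 nM; detection used donor plus acceptor beads, 10 µg/mL apiece, read by AlphaScreen after 30 min at room temperature.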
Vaccinia Venus = inhibitors of vaccinia virus (Venus reporter); Vaccinia virus Venus reporter expression, fluorescence; Potency, µM (doses to about 36.5 µM), hits mostly inhibitors; actives 0.46% (n = 330,000); calls by dose curve; tested in A549 cells; further: nearly all actives have a fitted effect of over 30% in size
Each line names hits and unclear results; the compound was inactive in the other large screens. In the library only some 8.7% were active in any assay of this set; here they are far more common. Unless noted, the call rests on the fitted dose curve; in most records, active means well fitted curve in the direction sought with a large enough effect; inconclusive means small, poorly fitted or top-dose-only effect, or another doubt; inactive means no such curve, though single readings can be large; an effect the other way counts as inactive or inconclusive.

CCOC(=O)c1cc(C)n(CCc2cnc[nH]2)c1C	Pf growth 96h inconclusive, Pf growth 48h 13µM (no result: Vaccinia mCherry)
COc1ccccc1-c1nc(C(=O)NCC2CCCO2)cc2c1[nH]c1ccccc12 (configuration not stated)	Pf growth 96h 8.28µM, Pf growth 48h 9.28µM
CSc1ccc(C2c3[nH]c4ccccc4c3CCN2C(=O)c2cc(C)n(C)n2)cc1 (configuration not stated)	Pf growth 48h inconclusive (no result: Vaccinia mCherry, AMA1-RON2 inh, Vaccinia Venus)
CCCCC(=O)NC(c1ccc(OC)cc1)c1ccc2cccnc2c1O (configuration not stated)	Vaccinia mCherry 10µM, Vaccinia Venus inconclusive (no result: Pf growth 96h, Pf growth 48h)
CCN(c1ccccc1)S(=O)(=O)c1ccc(Cl)c(C(=O)OCC(=O)NC(=O)C(C)C)c1	Pf growth 48h inconclusive
Cc1ccnc(N2C(=O)c3ccccc3C2=O)c1	Pf growth 96h 12µM
CN(CCO)C(=O)c1ccc(-c2nn(C)c(=O)c3ccccc23)cc1	none
C#CCOCCOCCOCCNc1nc(N2CCN(C(=O)CCCCCCCCCCNC(=O)[C@H]([C@@H](C)CC)n3cc(CCCCN=C(N)N)nn3)CC2)nc(N2CCN(C(=O)CCCCCCCCCCNC(=O)[C@H](CCCN=C(N)N)n3cc(C[C@@H](C)CC)nn3)CC2)n1	Pf growth 96h 5.2µM, Pf growth 48h 4.7µM (no result: Vaccinia mCherry, AMA1-RON2 inh, Vaccinia Venus)
CN(C)CCn1c(=O)n(-c2ccc(F)cc2)c(=O)c2c3c(sc21)CCCCC3	Pf growth 96h inconclusive, Pf growth 48h inconclusive
CC(C(=O)Nc1ccc(OCc2ccccc2)cc1)N1CCCC1 (configuration not stated)	none
S=C(NCCc1ccccc1)Nc1ccc(Br)cn1	Pf growth 96h 8.28µM
CCc1ccc(NC(=O)CCc2c(C)nn(-c3ccc(N4CCCC4)nn3)c2C)cc1	none (no result: Pf growth 96h, Pf growth 48h, AMA1-RON2 inh)
Cc1ccc(C)c(NC(=O)CSc2ncc3c(n2)-c2ccc(Cl)cc2N(C)S3(=O)=O)c1	none (no result: Pf growth 96h, Pf growth 48h, AMA1-RON2 inh)
C=Cn1ccnc1P(=S)(c1ccc(N(C)C)cc1)c1nccn1C=C	Pf growth 96h inconclusive
COc1ccc(Nc2nnc(SCC(=O)/C=C3/N(C)c4ccccc4C3(C)C)s2)cc1	Pf growth 96h 7.4µM, Pf growth 48h 9.3µM
Cc1ccc(NC(=O)c2nc(-c3ccncc3)no2)c(Cl)c1	none (no result: Pf growth 96h, Pf growth 48h, AMA1-RON2 inh)
Cc1csc2nc(-c3ccc(NS(=O)(=O)c4cccc(F)c4)cc3)cn12	none (no result: Pf growth 96h, Pf growth 48h, AMA1-RON2 inh)
CC(NC(=O)c1ccc(Br)o1)C1CC2CCC1C2 (configuration not stated)	Pf growth 96h 1µM (no result: Vaccinia mCherry, Vaccinia Venus)
CC(C)(C)c1ccc(C(=O)NCC(=O)OCc2ccc([N+](=O)[O-])cc2)cc1	Pf growth 96h 0.522µM
OC1(c2ccc(Cl)c(Cl)c2)C[n+]2ccccc2N1Cc1ccccc1 (configuration not stated)	Pf growth 96h inconclusive, Pf growth 48h 3.7µM, Vaccinia Venus inconclusive
O=C(CNC(=O)c1ccccc1)OCc1cccc([N+](=O)[O-])c1	none
CCOc1ccc(C(=O)Nc2cccc(NC(=O)c3cccs3)c2)cc1[N+](=O)[O-]	Pf growth 96h 11.7µM (no result: Vaccinia mCherry, Vaccinia Venus)
Cc1ccc(S(=O)(=O)NCC(C)NS(=O)(=O)c2ccc(C)cc2)cc1 (configuration not stated)	none (no result: Vaccinia mCherry, Vaccinia Venus)
COc1ccc(/C=N/N=C(\N)c2nonc2N)cc1	Pf growth 96h 1.3µM (no result: Vaccinia mCherry, Vaccinia Venus)
CCCn1nnc(NC(=S)NC(=O)Cc2ccccc2)n1	Vaccinia mCherry 2.24µM, Pf growth 96h inconclusive, Pf growth 48h inconclusive, Vaccinia Venus inconclusive
CCc1cc(C(=O)N2CCc3c([nH]c4ccccc34)C2c2ccc(OC)cc2F)no1 (configuration not stated)	Vaccinia mCherry 11.2µM, Pf growth 96h inconclusive
CCOC(=O)N1CCN(c2ncnc3c2[nH]c2ccc(F)cc23)CC1	Vaccinia mCherry inconclusive, Pf growth 96h 13.1µM, Pf growth 48h inconclusive, Vaccinia Venus inconclusive
COc1cccc(NC(=O)CCCCCN2C(=O)[C@@H]3Cc4ccccc4CN3C2=O)c1	Pf growth 96h 11.7µM, Pf growth 48h inconclusive (no result: Vaccinia mCherry, Vaccinia Venus)
COC(=O)c1[nH]c2ccc(C)cc2c1NC(=O)CN1CCCC(C)(C)C1	Pf growth 96h 12µM, Pf growth 48h inconclusive, Vaccinia Venus inconclusive
Cc1ccc(S(=O)(=O)N2CCC(C(=O)N3CCCC3C(=O)N[C@@H](CC(C)C)C(=O)NCC(N)=O)CC2)cc1 (some centres not stated)	Pf growth 96h 6.6µM, Pf growth 48h inconclusive
CC(=O)c1ccc(N2CCN(CC(O)COC(c3ccccc3)c3ccccc3C)CC2)cc1 (configuration not stated)	Vaccinia mCherry inconclusive, Pf growth 96h inconclusive, Pf growth 48h 10.4µM, AMA1-RON2 inh inconclusive
CCOC(=O)c1c(S(=O)(=O)N2CCCC(C(=O)N3CCN(c4cc(C)ccc4C)CC3)C2)c(C)n(C)c1C (configuration not stated)	none (no result: Pf growth 96h, Pf growth 48h, AMA1-RON2 inh)
